Results on five compounds are retold here after PubChem BioAssay.

Assay [1] is described as follows: anti-His antibody binders, primary screen, artefact control for SMM control protein annotation, biochemical, small-molecule microarray, 635 nm fluorescence (AID 1128).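 Also: score merges feature fluorescence with signal-to-noise for each printed compound spot.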 To be noted: anti-His Alexa647 antibody binding, higher = more signal.
Assay [2] relates to Human papillomavirus type 1a E7 protein (residues 1-88). Briefly: HPV1a E7 small-molecule binders, primary screen, biochemical, small-molecule microarray, residues 1-88, 635 nm (AID 1129). To be noted: small-molecule microarray binding, fluorescence 635 nm; higher = more signal.
Assay [3] deals with Focal adhesion kinase 1 (Homo sapiens) (UniProt Q05397). Briefly: small-molecule microarray binders of FAK, primary screen, biochemical, 635/667 nm fluorescence, BSA, DTT (AID 1130).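 Also: composite of spot emission at 667 nm and signal to noise over triplicate slides.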 The following applies: PTK2 binding, 635 nm fluorescence, higher = more signal.
In assay [4] the test system is Fibrinogen (Alexa647-labelled). The assay is described as follows: fibrinogen binders on compound microarrays, profiling panel, artefact control for SMM control-protein annotation, biochemical, small-molecule microarray, 635/667 nm fluorescence (AID 1131).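 Also: z-score merges 667 nm fluorescence with per-spot signal-to-noise over triplicate slides.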 The following applies: fibrinogen-A647 binding fluorescence, higher = more signal.
Assay [5] has as its target Follistatin (Homo sapiens) (UniProt P19883). Briefly: follistatin binders on small-molecule microarrays, primary screen, biochemical, small-molecule microarray, 635/667 nm fluorescence (AID 1132). To be noted: FST binding, 635 nm fluorescence, higher = more signal.
Assay [6] addresses Fibroblast growth factor 2 (Homo sapiens) (UniProt P09038). Briefly: FGF2 binders on small-molecule microarrays, primary screen, biochemical, small-molecule microarray, 635/667 nm fluorescence (AID 1133). The following applies: small-molecule microarray binding, FGF2, fluorescence 635/667; higher = more signal.
The nature of assay [7]: mitochondrial membrane potential change in A549 cells, profiling panel, cell-based, JC-1 fluorescence, basal, 24 h, 100 nL (AID 1138).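 Also: A549 lung adenocarcinoma cells under basal conditions with no added stimulus; test concentration not given here.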 The following applies: higher = more signal.
The test system of another assay is Lefty1. The assay is described as follows: Lefty1 binders on small-molecule microarrays, primary screen, biochemical, small-molecule microarray, 635/667 nm fluorescence (AID 1139). To be noted: small-molecule microarray binding, fluorescence 635/667; higher = more signal.
The subject of assay [8] is wheat germ agglutinin (Triticum aestivum), Alexa647-labelled. The assay is described as follows: wheat germ agglutinin binders on compound microarrays, profiling panel, artefact control for SMM control-protein annotation, biochemical, small-molecule microarray, 635/667 nm fluorescence (AID 1140).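 Also: score merges 667 nm feature emission with signal to noise over triplicate slides.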 The following applies: WGA-A647 binding, 635 nm fluorescence, higher = more signal.

Assay [9] has as its target Luciferin 4-monooxygenase (Photinus pyralis) (UniProt P08659). Briefly: firefly luciferase enzyme inhibitors, primary screen, biochemical, luminescence, purified enzyme, 2006 set (AID 1141).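 Also: cell-free assay with purified firefly luciferase at 100 ng per well in PBS; test concentration not given here.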 To be noted: SteadyGlo luminescence, 30 min, higher = more signal, called active from +8 up or from −8 down.
Assay [10] has as its system Wnt5a (protein binding on small-molecule microarray). Briefly: Wnt5a binders on small-molecule microarray, primary screen, biophysical, 635/667 nm fluorescence (AID 1142).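 Also: fluorescence read at 667 nm with signal to noise per printed feature.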 To be noted: 635 nm fluorescence, higher = more signal.
Assay [11] in a line: cell viability in Huh7 cells, primary screen, cytotoxicity control for HCV replication inhibitor project, CellTiter-Glo luminescence, basal, 48 h (AID 1143).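 Also: Huh7 hepatoma cells carrying a hepatitis C replication reporter with no stimulus; test concentration not given here.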 The following applies: Huh7 HCV replicon, higher = more signal, called active from +8 up or from −8 down.
Assay [12] can be described thus: P. aeruginosa biofilm formation inhibitors, primary screen, PAO1 strain, BacTiter-Glo luminescence, LB-PBS (AID 1144). To be noted: 12 h, higher = more signal.
Assay [13] can be described thus: CREB reporter modulators without forskolin, primary screen, cell-based, PC12, CRE-LacZ reporter, unstimulated (AID 1145). To be noted: no forskolin, luminescence, 4.5 h, higher = more signal, called active from +8 up or from −8 down.
Assay [14] is described as follows: CREB reporter modulators under forskolin, primary screen, cell-based, PC12, CRE-LacZ reporter, forskolin-stimulated (AID 1146).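 Also: PC12 cells with 6xCRE LacZ reporter stimulated by forskolin 10 µM; beta-galactosidase reporter signal reflecting CREB driven transcription.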 To be noted: luminescence, 4.5 h, higher = more signal, called active from +8 up or from −8 down.
Assay [15] has as its target Streptavidin (Streptomyces avidinii) (UniProt P22629). The assay is described as follows: streptavidin binders on small-molecule microarray, primary screen, artefact control for SMM compound annotation, biophysical, 635/667 nm fluorescence (AID 1147).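 Also: signal reflects streptavidin binding to arrayed compounds as a control protein.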 The following applies: streptavidin binding, higher = more signal.
Assay [16] in a line: small-molecule binders of probe aInhba, primary screen, biochemical, small-molecule microarray, 635/667 nm fluorescence (AID 1148).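 Also: score merges 667nm spot fluorescence with signal-to-noise for antibody binding to printed compounds.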 The following applies: higher = more signal.
In assay [17] the target is Torsin-1A (Homo sapiens) (UniProt O14656). Briefly: torsin A binders from cell lysate, primary screen, small-molecule microarray, wild-type, 635/667 nm (AID 1149). The following applies: COS7 hTOR1A-WT lysate, 635 nm fluorescence, higher = more signal.
Assay [18] has the same target. Briefly: small-molecule binders of mutant TOR1A in lysate, primary screen, cell lysate, small-molecule microarray, COS7 lysate, 635/667 nm fluorescence (AID 1150).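 Also: score pools 667 nm emission and signal to noise measuring lysate protein binding.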 The following applies: COS7 hTOR1A mutant lysate, 635 nm fluorescence, higher = more signal.
Assay [19] relates to Sonic hedgehog protein (Shh). Briefly: small-molecule binders of Shh protein, primary screen, biochemical, small-molecule microarray, 635/667 nm fluorescence (AID 1151).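 Also: Shh protein binding to compounds spotted on small-molecule microarray slides; score combines spot fluorescence intensity with signal-to-noise across triplicate slides.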 To be noted: small-molecule microarray binding, 635 nm fluorescence; higher = more signal.

Active and inactive are the calls of the source. Unless noted, no rule for the calls is given here.

Sequence of Focal adhesion kinase 1 (Homo sapiens) (Q05397 whole entry, looked up): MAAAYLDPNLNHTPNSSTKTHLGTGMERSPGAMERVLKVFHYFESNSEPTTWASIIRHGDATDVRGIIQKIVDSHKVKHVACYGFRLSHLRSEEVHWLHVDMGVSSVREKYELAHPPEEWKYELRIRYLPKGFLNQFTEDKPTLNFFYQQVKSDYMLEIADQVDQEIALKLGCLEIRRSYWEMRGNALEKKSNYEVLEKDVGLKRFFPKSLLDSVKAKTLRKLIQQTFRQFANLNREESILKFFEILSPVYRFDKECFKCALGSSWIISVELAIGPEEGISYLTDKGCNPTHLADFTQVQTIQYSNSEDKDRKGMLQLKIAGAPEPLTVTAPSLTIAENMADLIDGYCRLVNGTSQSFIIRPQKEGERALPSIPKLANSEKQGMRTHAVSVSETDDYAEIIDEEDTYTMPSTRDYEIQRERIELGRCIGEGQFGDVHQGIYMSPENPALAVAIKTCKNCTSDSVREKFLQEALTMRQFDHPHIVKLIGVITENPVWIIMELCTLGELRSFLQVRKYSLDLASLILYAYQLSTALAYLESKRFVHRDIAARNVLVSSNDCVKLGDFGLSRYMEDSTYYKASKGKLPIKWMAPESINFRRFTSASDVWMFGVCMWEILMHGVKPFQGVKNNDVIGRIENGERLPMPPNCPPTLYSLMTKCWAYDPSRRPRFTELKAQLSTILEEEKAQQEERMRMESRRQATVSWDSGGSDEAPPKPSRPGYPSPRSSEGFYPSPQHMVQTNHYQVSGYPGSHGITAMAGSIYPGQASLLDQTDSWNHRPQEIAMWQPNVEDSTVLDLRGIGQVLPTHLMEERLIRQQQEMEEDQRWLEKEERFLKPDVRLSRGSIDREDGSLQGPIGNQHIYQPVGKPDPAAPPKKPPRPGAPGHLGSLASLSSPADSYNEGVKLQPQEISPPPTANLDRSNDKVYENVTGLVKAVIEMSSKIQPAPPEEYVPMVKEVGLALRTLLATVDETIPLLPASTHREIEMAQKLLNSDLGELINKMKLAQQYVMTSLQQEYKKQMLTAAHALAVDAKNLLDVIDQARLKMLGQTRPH
Sequence of Streptavidin (Streptomyces avidinii) (P22629 whole entry, looked up): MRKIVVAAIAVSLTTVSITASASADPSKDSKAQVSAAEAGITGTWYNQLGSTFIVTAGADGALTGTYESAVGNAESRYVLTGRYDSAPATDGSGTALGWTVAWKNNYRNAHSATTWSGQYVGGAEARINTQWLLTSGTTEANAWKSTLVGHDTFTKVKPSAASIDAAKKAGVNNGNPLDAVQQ
Sequence of Luciferin 4-monooxygenase (Photinus pyralis) (P08659 whole entry, looked up): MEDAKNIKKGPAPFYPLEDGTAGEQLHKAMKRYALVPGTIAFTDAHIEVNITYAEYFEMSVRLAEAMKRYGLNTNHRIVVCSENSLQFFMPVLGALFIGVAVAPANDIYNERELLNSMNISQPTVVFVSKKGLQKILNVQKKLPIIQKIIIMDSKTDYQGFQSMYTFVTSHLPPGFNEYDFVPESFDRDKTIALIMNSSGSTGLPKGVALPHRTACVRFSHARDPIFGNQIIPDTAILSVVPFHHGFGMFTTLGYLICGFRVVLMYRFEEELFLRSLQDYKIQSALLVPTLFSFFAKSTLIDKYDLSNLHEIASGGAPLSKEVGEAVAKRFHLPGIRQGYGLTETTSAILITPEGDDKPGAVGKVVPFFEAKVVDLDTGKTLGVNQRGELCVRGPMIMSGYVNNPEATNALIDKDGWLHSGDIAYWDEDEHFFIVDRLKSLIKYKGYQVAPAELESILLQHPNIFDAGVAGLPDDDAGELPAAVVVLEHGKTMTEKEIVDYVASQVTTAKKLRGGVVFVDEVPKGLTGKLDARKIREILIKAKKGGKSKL
Sequence of Follistatin (Homo sapiens) (P19883 whole entry, looked up): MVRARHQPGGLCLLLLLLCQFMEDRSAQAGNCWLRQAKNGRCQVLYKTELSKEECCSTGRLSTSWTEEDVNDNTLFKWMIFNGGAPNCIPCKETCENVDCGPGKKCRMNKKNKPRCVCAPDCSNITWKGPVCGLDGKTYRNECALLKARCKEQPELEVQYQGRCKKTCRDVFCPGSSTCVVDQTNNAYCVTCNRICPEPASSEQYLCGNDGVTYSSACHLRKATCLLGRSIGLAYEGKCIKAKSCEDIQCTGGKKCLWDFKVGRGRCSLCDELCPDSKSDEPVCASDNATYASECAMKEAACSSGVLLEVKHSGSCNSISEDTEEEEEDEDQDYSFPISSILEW
Sequence of Torsin-1A (Homo sapiens) (O14656 whole entry, looked up): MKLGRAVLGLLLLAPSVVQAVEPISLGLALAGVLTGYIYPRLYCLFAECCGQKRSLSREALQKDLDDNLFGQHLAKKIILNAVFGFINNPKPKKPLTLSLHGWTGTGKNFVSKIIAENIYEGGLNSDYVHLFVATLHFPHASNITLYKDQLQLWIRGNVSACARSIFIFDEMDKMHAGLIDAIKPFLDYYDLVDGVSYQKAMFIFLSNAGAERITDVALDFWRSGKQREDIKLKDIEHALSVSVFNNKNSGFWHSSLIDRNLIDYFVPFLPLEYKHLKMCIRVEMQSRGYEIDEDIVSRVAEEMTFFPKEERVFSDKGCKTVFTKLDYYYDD
Sequence of Fibroblast growth factor 2 (Homo sapiens) (P09038 whole entry, looked up): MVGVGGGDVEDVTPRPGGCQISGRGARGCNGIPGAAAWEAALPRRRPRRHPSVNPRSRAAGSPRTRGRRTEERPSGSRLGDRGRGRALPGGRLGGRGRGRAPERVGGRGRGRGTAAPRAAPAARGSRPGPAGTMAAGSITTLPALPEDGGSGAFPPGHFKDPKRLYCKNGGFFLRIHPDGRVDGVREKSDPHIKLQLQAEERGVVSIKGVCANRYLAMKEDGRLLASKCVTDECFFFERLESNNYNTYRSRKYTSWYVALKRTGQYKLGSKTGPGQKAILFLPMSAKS

For `NCCCC[C@@H]1NC(=O)[C@H]2C[C@@H](C(=O)NCc3ccc(F)cc3)[C@@H](c3cccc(OCCO)c3)N2C1=O`, the composite z-score in assay [1] is 2.48; in [2], 1.23; in assay [3], 0.0858; in assay [4], 0.763; in assay [5], 1.32; in assay [6], 1.62. The composite z-score with Lefty1 is 1.56; in [8], 0.231; in assay [10] it was 0.334; in assay [15], -0.0648; in [16] it was 0.122; in the assay with Torsin-1A (Homo sapiens) [17], 0.608. The values for the composite z-score (with Torsin-1A (Homo sapiens) [18]; in [19]) were 1.48 and 2.07, respectively. Moreover, the z-score was -1.7 in assay [7]; -0.434 (inactive) in [9]; -0.262 (inactive) in assay [11]; -0.862 (inactive) in assay [12]; 0.0084 (inactive) in assay [13]; -0.583 (inactive) in assay [14].
Consider `COc1cccc(OC)c1C(=O)O[C@H]1[C@@H]2OC(=O)[C@H](Cc3cccc(Br)c3)C/C=C/C[C@@H](Cc3cccc(Br)c3)C(=O)O[C@H]2[C@@H](OC)O[C@@H]1CO`, for which the composite z-score in assay [1] was found to be 0.267; in [2] it was 1.1; in assay [3] it was 0.573; in assay [4], 0.383; in assay [5], 1.38; in [6], 1.28. Further, the composite z-score in the assay with Lefty1 is 0.742; in assay [8], 0.0452; in assay [10], 0.125; in assay [15] it was -0.114; in [16], -0.128; with Torsin-1A (Homo sapiens) [17] it was -0.0031. Further, the composite z-score with Torsin-1A (Homo sapiens) [18] is 0.529; in [19], 1.23. Moreover, the z-score is 1.27 in assay [7]; -0.21 (inactive) in assay [9]; -1.74 (inactive) in [11]; -0.0318 (inactive) in assay [12]; -0.467 (inactive) in [13]; -0.201 (inactive) in assay [14].
With `CN1C(=O)C2C=CC(C(O)c3ccc(-c4ccccc4)s3)N(Nc3ccccc3)C2C1=O` (stereo not given), the composite z-score in assay [1] was 1.33; in assay [2] it was 1.19; in assay [3] it was 0.283; in [4], 0.96; in assay [5] it was 1.12; in [6], -0.0002. Also, the composite z-score in the assay with Lefty1 was -0.304; in [8] it was 1.07; in assay [10], -0.24; in assay [15], 2.23; in assay [16], 0.395; in the assay with Torsin-1A (Homo sapiens) [17], 0.0922. The figures for the composite z-score (with Torsin-1A (Homo sapiens) [18]; in assay [19]) were 0.271 and -0.212, respectively. For the same compound, the z-score is 0.5 in [7]; 0.17 (inactive) in assay [9]; 0.809 (inactive) in assay [11]; -0.46 (inactive) in [12]; 0.429 (inactive) in assay [13]; -0.666 (inactive) in assay [14].
Consider `COc1ccc(NN2C(C(O)c3cc(C(F)(F)F)cc(C(F)(F)F)c3)C=CC3C(=O)N(C4CCCCC4)C(=O)C32)cc1` (stereo not given), for which the composite z-score is 0.764 in [1]; 1.1 in [2]; 0.359 in assay [3]; 0.895 in assay [4]; 0.544 in assay [5]; -0.0047 in [6]. Further, the composite z-score was -0.364 with Lefty1; 1.2 in [8]; 0.397 in [10]; 0.837 in [15]; 1.19 in assay [16]; 0.408 in the assay with Torsin-1A (Homo sapiens) [17]. Further, the composite z-score in the assay with Torsin-1A (Homo sapiens) [18] was 1.19; in assay [19], -0.0356. Also, the z-score was -0.822 in assay [7]; 0.36 (inactive) in assay [9]; -2.42 (inactive) in assay [11]; -1.1 (inactive) in [12]; -0.723 (inactive) in [13]; -0.504 (inactive) in [14].
As to `CCCCN1CC=CC23O[C@@H]4/C=C\CCC(C)OC(=O)C4[C@H]2C(=O)N(C(C)CO)[C@@H]3C1=O` (stereo not given in full), the composite z-score was -0.0307 in [1]; -1.41 in assay [2]; 0.578 in assay [3]; -0.526 in [4]; -0.16 in [5]; -0.379 in assay [6]. Besides, the composite z-score in the assay on Lefty1 is -0.034; in assay [8], -0.128; in assay [10], -0.0151; in assay [15], -0.447; in assay [16] it was -0.161; in the assay with Torsin-1A (Homo sapiens) [17], -0.185. Moreover, the composite z-score was -1.01 with Torsin-1A (Homo sapiens) [18] and -0.0387 in assay [19]. Also, the z-score is 0.256 in assay [7]; -0.762 (inactive) in assay [9]; 0.24 (inactive) in assay [11]; -0.297 (inactive) in [12]; -0.497 (inactive) in [13]; -0.21 (inactive) in [14].
